Source: PubChem
Compounds with a hit are over-represented: about 1.6% of the library has one in this group of screens.
ABCB6 inh 2: human ABCB6 transporter inhibition; actives 0.19% (n = 360,000); fluorescence ratio to DMSO, % at 10 µM; AID 602162; K562-ABCB6 porphyrin accumulation, flow cytometry, 1 h; active compounds read low;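 active means fluorescence ratio to DMSO below 75%, the collection mean minus 3 SD; inconclusive means too few cells collected in the well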;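 further: signal is porphyrin accumulated inside mitochondria; lower ratio means ABCB6 inhibition with less porphyrin fluorescence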
Vif imaging: blocks HIV Vif function; inhibition, % at 7.49 µM; HEK293T cells, Vif self-association by quenched fluorescence, imaging, 24 h; actives 0.35% (n = 340,000); in the data active means inhibition above about 50%, passing the limit was not always enough; inconclusive means no clear call, values can overlap the other calls; inactive means below about 31%
Myeloid diff MLP: myeloid differentiation induction; ER-HoxA9 myeloid progenitors, lysozyme-GFP differentiation, flow cytometry; AID 624256; actives 1% (n = 360,000); calls only at 10 µM;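 active means normalized GFP-positive differentiation at or above the plate's own cutoff, the solvent-only control mean plus 3 SD; inconclusive means no clear call, values can overlap the other calls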;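 further: cells exposed to compound for four days before flow analysis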
RAD54 inh: RAD54 (human) branch migration inhibition. Q92698. RAD54 Holliday junction branch migration, FAM/BHQ fluorescence. inhibition, % at 10.4 µM. actives 0.14% (n = 360,000). AID 602329;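 active means mean normalized replicate activity at least 40 and at least half of replicates scoring 40 or more; inconclusive means only one of the two criteria met; inactive means mean below 40 and under half of replicates reaching 40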;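 further: inhibitors cause a drop in the FAM fluorescence signal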
Target sequence (Q92698 whole entry, looked up): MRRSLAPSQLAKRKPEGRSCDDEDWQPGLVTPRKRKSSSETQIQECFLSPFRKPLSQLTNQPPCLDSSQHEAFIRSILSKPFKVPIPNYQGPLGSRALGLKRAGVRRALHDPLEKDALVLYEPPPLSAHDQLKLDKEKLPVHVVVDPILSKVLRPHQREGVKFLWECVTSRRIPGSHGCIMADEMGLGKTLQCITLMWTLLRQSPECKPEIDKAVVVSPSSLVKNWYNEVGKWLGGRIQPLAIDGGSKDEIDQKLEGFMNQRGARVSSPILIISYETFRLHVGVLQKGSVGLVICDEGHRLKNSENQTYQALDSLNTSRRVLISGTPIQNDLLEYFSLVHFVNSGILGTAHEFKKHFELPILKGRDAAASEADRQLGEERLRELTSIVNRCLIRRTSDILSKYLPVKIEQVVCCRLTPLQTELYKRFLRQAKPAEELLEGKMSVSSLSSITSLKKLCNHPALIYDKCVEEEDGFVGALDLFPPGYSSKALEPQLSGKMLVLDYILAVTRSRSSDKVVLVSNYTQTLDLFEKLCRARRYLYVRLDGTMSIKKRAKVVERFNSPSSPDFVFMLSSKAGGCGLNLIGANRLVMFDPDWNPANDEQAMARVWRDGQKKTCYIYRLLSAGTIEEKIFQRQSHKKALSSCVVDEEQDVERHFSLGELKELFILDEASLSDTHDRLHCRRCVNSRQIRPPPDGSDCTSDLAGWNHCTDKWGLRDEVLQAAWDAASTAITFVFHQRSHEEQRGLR
Glyco luc inh: blocks N-linked glycosylation in D54 reporter cells | D54 ERlucT glycosylation luciferase reporter, 24 h; percent of 100 nM tunicamycin response | reporter increase, % at 12.5 µM | actives 0.23% (n = 360,000) | AID 588692;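 active means mean luciferase reporter signal, scaled so untreated is 0 and the glycosylation-blocking control 100, at or above a set limit in every replicate; inconclusive means mean reaches the limit but not every replicate does; inactive means mean below the limit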;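 further: luciferase carries N-glycosylation sites so blocking glycosylation raises the light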
Large screens that a line does not name were inactive.

C[C@@H]1CN([C@H](C)CO)C(=O)c2cc(C#CCN(C)C)cnc2O[C@@H]1CN(C)C(=O)Nc1cccc(F)c1	none (no result: ABCB6 inh 2, Vif imaging, Myeloid diff MLP, Glyco luc inh)
COc1cccc(CC2(CO)CCCN(Cc3cn[nH]c3-c3ccccc3)C2)c1 (stereo unspecified)	Myeloid diff MLP active (no result: RAD54 inh)
O=C(CSc1nc2ccccc2c(=O)[nH]1)c1ccccc1	none
Fc1ccc(COc2cccc(CNCc3ccncc3)c2)cc1	Myeloid diff MLP active (no result: RAD54 inh)
Cc1c(NC(=O)c2cc(-c3ccccc3)nc3ccccc23)c(=O)n(-c2ccccc2)n1C	none
COc1cc(OC)c(OC)cc1/C=C/C(=O)c1ccc(NS(=O)(=O)c2ccc(C)cc2)cc1	Myeloid diff MLP active
CCCNC(=O)c1cc2c(c(-c3cccc(-c4cccc(OC)c4)c3)n1)[C@@H](CCO)N([S@](=O)C(C)(C)C)C2	none (no result: ABCB6 inh 2, Vif imaging, Myeloid diff MLP, Glyco luc inh)
CCNC(=S)NNC(=O)CCc1nc2cc(Cl)ccc2n(Cc2ccccc2)c1=O	Myeloid diff MLP active
CN(C)S(=O)(=O)c1ccc2c(c1)/C(=C/c1cc3c([nH]1)CCCC3)C(=O)N2	Myeloid diff MLP active (no result: Vif imaging)
C[C@@H]1CCCCO[C@H](CN(C)S(=O)(=O)c2ccc(F)cc2)[C@@H](C)CN([C@@H](C)CO)C(=O)c2cc(NC(=O)Nc3ccccc3)ccc2O1	none (no result: ABCB6 inh 2, Vif imaging, Myeloid diff MLP, Glyco luc inh)
COc1ccc2cc1Oc1ccc(cc1)CC1c3c(cc(OC)c4c3Oc3cc5c(cc3O4)CCNC5C2)CCN1C (stereo unspecified)	Myeloid diff MLP active, RAD54 inh 90.9
Cc1cccc(/C=C2\Sc3ccc(C(=O)N4CCCCC4)cc3N(C)C2=O)c1	none
C[C@@H]1CCCCO[C@H](CN(C)C(=O)Nc2ccc(F)cc2)[C@H](C)CN([C@@H](C)CO)C(=O)c2cc(NS(=O)(=O)c3ccccc3)ccc2O1	none (no result: ABCB6 inh 2, Vif imaging, Myeloid diff MLP, Glyco luc inh)
Oc1[nH]c(=S)sc1/C=C1\C(c2ccccc2)=Nc2ccccc21	Vif imaging 69 (no result: RAD54 inh)
O=C(NC1CCC1)[C@@H]1[C@@H](CO)[C@@H]2Cn3c(ccc(-c4ccc(F)cc4)c3=O)[C@H]1N2	none (no result: ABCB6 inh 2, Vif imaging, Myeloid diff MLP, Glyco luc inh)
c1ccc(-c2cc(NCCN3CCCCC3)c3ccccc3n2)cc1	RAD54 inh 106, Glyco luc inh 71
CC1CCCN(C(=O)c2cc3c(-c4ccc(Cl)cc4)nn(C)c3s2)C1 (stereo unspecified)	Myeloid diff MLP active
CCOC(=O)C1C(=O)C=C(/C=C/c2ccc(N(C)C)cc2)CC1c1ccccc1 (stereo unspecified)	Myeloid diff MLP active (no result: RAD54 inh)
CCCCc1ccc(-c2csc(/C(C#N)=C/c3ccco3)n2)cc1	Myeloid diff MLP active
Cc1ccccc1S(=O)(=O)N1CC[C@H]2[C@H](CO)Nc3ccc(-c4cccc(C#N)c4)cc3[C@H]21	none (no result: ABCB6 inh 2, Vif imaging, Myeloid diff MLP, Glyco luc inh)
CSc1sc(C(=O)O)c(C)c1C(C)=O	Vif imaging 56.3
O=C(CCCSc1nc2ccccc2c(=O)[nH]1)c1ccccc1	Vif imaging 52
O=C(C[C@H]1CC[C@H]2[C@@H](COC[C@H](O)CN2C(=O)Nc2ccc(C(F)(F)F)cc2)O1)NC1Cc2ccccc2C1	none (no result: ABCB6 inh 2, Vif imaging, Myeloid diff MLP, Glyco luc inh)
Cc1ccsc1CN(C)CC(=O)Nc1ccc([N+](=O)[O-])cc1Cl	none
NNc1nc2c(-c3ccc(Cl)cc3)nnn2c2ccccc12	Myeloid diff MLP active
CCN(CC)c1ccc(CC(=O)NC(C)Cc2ccccc2)cc1 (stereo unspecified)	Vif imaging 101.4
CCCCn1c(SCc2c(C)noc2C)nc2cc(S(N)(=O)=O)ccc21	Glyco luc inh 39.7
Cc1[nH]c2ccccc2c1C1(O)C(=O)N(C(C)C)c2ccccc21 (stereo unspecified)	Vif imaging 57.1
O=C(C[C@H]1CC[C@@H]2[C@H](COC[C@H](O)CN2C(=O)c2ccccc2)O1)N1CCc2ccccc2C1	none (no result: ABCB6 inh 2, Vif imaging, Myeloid diff MLP, Glyco luc inh)
CCCC(=O)OC/C(O)=C(\C#N)c1nc2ccccc2[nH]1	none
C[C@H](CO)N1C[C@H](C)[C@@H](CN(C)S(=O)(=O)c2ccc(Cl)cc2)Oc2ccc(NC(=O)Cc3ccccc3)cc2CC1=O	none (no result: ABCB6 inh 2, Vif imaging, Myeloid diff MLP, Glyco luc inh)
CCOC(=O)COn1c(=O)c(-c2ccccc2)[n+]([O-])c2ccccc21	Vif imaging 76.1
CC(C)(C)c1ccc(OC(=O)N2CCOCC2)cc1	Myeloid diff MLP active
CC(C)/C=C1\CC/C(=C\c2ccc(N(C)C)cc2)C1=O	Myeloid diff MLP active (no result: RAD54 inh)
C=C[C@@H]1c2cc(C)ccc2N(S(=O)(=O)c2ccc(C)cc2)[C@H](c2ccc(OC(C)=O)cc2)C1(C#N)C#N	Myeloid diff MLP active
COc1ccc2c(c1)C(=O)N1[C@H]3c4cc(Cl)ccc4OC[C@@H]3[C@H](c3ccccc3)[C@]1(C)C(=O)N2	Myeloid diff MLP active, Glyco luc inh 38
COc1ccc(-c2nc3c(C(=O)NCCN(C)C)cccc3c3ccccc23)cc1	Glyco luc inh 37 (no result: Myeloid diff MLP, RAD54 inh)
CN(C)C(=O)c1ccc(-c2ccc3c(c2)[C@@H]2[C@@H](CCN2Cc2cncnc2)[C@@H](CO)N3)cc1	none (no result: ABCB6 inh 2, Vif imaging, Myeloid diff MLP, Glyco luc inh)
S=C(S)N1CCCC1	Vif imaging 74.9
CN(C)S(=O)(=O)N1CCC(Oc2ccc(C(=O)N3CCCCCC3)cc2)CC1	Myeloid diff MLP active
CCN(CC)C(=O)C1c2ccccc2Oc2ccccc21	Myeloid diff MLP active
CO[C@H]1CN(C)C(=O)c2cc(NC(C)=O)ccc2OC[C@@H](C)N(Cc2ccccn2)C[C@H]1C	none (no result: ABCB6 inh 2, Vif imaging, Myeloid diff MLP, Glyco luc inh)
COc1ccccc1NC(=S)NC1CCCCC1	none
O=C1CC(c2ccccc2)CC(O)=C1C=NCc1ccccc1 (stereo unspecified)	none
COC(=O)c1ccccc1N1C(=O)C2C(C1=O)[C@H]1C=C[C@@H]2C1 (stereo partly specified)	none
CO[C@@H]1CC[C@@H]2CCOc3ccc(C#N)cc3C(=O)N(C)C[C@@H](C)C(=O)N(C)C[C@H]1O2	none (no result: ABCB6 inh 2, Vif imaging, Myeloid diff MLP, Glyco luc inh)
C/C=C/c1ccc2c(c1)O[C@H](CN(C)C(=O)NCCC)[C@@H](C)CN([C@@H](C)CO)S2(=O)=O	none (no result: ABCB6 inh 2, Vif imaging, Myeloid diff MLP, Glyco luc inh)
CN(C)CCOC(c1ccccc1)c1ccccc1 (tested in a mixture with another compound)	Myeloid diff MLP active
Cn1nc(-c2ccc(Cl)cc2)c2cc(C(=O)N3CCN(C(=O)c4ccco4)CC3)sc21	Myeloid diff MLP active
Cc1ccc(Nc2cc(=O)[nH]c(=O)[nH]2)cc1C	Vif imaging 56.8
O=[N+]([O-])c1ccc(N2CCN(Cc3ccccc3)CC2)c2c1no[n+]2[O-]	Vif imaging 113.5 (no result: Myeloid diff MLP)
Cc1cc([N+](=O)[O-])ccc1NC(=O)c1sc2ncn(CC(=O)N3CCOCC3)c(=O)c2c1C	none
CCN(c1ccccc1)S(=O)(=O)c1ccc(C(=O)NC2CCN(Cc3ccccc3)CC2)cc1	Glyco luc inh 48.2 (no result: RAD54 inh)
CC(=O)Nc1ccc(S(=O)(=O)NCCSCc2cccc(Cl)c2)cc1	Myeloid diff MLP active
S=C(NCc1ccccc1)NC1CCCCC1	Myeloid diff MLP active (no result: RAD54 inh)
CNc1ccc(/C=C/C(=O)c2cccc3ccccc23)cc1[N+](=O)[O-]	Glyco luc inh 45.7 (no result: RAD54 inh)
CC(=O)c1ccc(NS(=O)(=O)c2ccc(C)cc2)cc1	none
CS(=O)(=O)Nc1ccc(C(=O)Nc2ccc3ccccc3c2)cc1	Myeloid diff MLP inconclusive
CCOc1ccccc1NC(=O)c1sc2ncn(CC(=O)N3CCOCC3)c(=O)c2c1C	none
CCCC#Cc1ccc2c(c1)O[C@H](CN(C)Cc1ccncc1)[C@H](C)CN([C@@H](C)CO)S2(=O)=O	none (no result: ABCB6 inh 2, Vif imaging, Myeloid diff MLP, Glyco luc inh)
COc1cc(C(=O)Oc2cccc(C)c2)cc(OC)c1OC	none
